Laboratory results published in PubChem BioAssay (EPA / NIEHS).
Inconclusive results are not listed. The source made the active and inactive calls. The calls were made as follows: active = hit-call score of the fitted dose curve at least 0.9, where 1 is the maximum; inconclusive = response in the unintended direction; inactive = score below 0.9.

What was measured:
[1] = molecular target: human Dopamine Receptor D2 (DRD2), DRD2 (gene 1813) (UniProt P14416); assay: NVS_GPCR_hDRD2s: NovaScreen (NVS) G Protein-Coupled Receptor Assay for human Dopamine Receptor D2 (DRD2) (AID 2283266)
Summary of the method: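 Radioligand displacement used human DRD2 membranes extracted from CHO cells and was read by filter-based scintillation counting after 1.5 hours. Primary screening was in duplicate at 25 uM. Loss of signal versus DMSO was fitted, with concentration series in follow-up.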

[2] = molecular target: human Adrenergic, Beta 1 Receptor (Adrb1), ADRB1 (gene 153) (UniProt P08588); assay: NVS_GPCR_hAdrb1: NovaScreen (NVS) G Protein-Coupled Receptor Assay for human Adrenergic, Beta 1 Receptor (Adrb1) (AID 2283258)
Summary of the method: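 Cell-free radioligand displacement on receptor from human neuroepithelioma cells; 2 h after dosing, filter-based scintillation counting. Primary screen in duplicate at 25 uM, actives retested in concentration series; loss of signal vs DMSO baseline.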

[3] = molecular target: human Adrenergic, Alpha 2c Receptor (Adra2C), ADRA2C (gene 152) (UniProt P18825); assay: NVS_GPCR_hAdra2C: NovaScreen (NVS) G Protein-Coupled Receptor Assay for human Adrenergic, Alpha 2c Receptor (Adra2C) (AID 2283259)
Summary of the method: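 Radioligand binding on Sf9-expressed receptor membranes, 1 h after chemical dosing, filter-based scintillation read-out. Loss of binding fitted positively versus DMSO; primary duplicate screen at 25 uM, actives retested in concentration series.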

[4] = molecular target: Type-1 angiotensin II receptor (Homo sapiens) (UniProt P30556); assay: NVS_GPCR_hAT1: NovaScreen (NVS) G Protein-Coupled Receptor Assay for human Angiotensin II receptor type 1 (AT1) (AID 2283263)
Summary of the method: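 Membranes from KAN-TS cells; radioligand competitive displacement, 3 h, filtration and scintillation counting. Single-point duplicate screen at 25 uM, then concentration-response up to 50 uM for hits; loss of signal fitted versus DMSO.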

[5] = molecular target: human Dopamine Receptor D4.4 (DRD4.4), DRD4 (gene 1815) (UniProt P21917); assay: NVS_GPCR_hDRD4.4: NovaScreen (NVS) G Protein-Coupled Receptor Assay for human Dopamine Receptor D4.4 (DRD4.4) (AID 2283264)
Summary of the method: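 Radioligand displacement on human DRD4.4 from CHO-derived membranes, 1 hour incubation, bound counts read by filtration and scintillation. Primary screen in duplicate at 25 uM; actives followed up in concentration series.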

[6] = molecular target: D(1A) dopamine receptor (Homo sapiens) (UniProt P21728); assay: NVS_GPCR_hDRD1: NovaScreen (NVS) G Protein-Coupled Receptor Assay for human Dopamine Receptor D1 (DRD1) (AID 2283269)
Summary of the method: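 Cell-free competition with radioligand, filter-trapped and scintillation-counted 1 h post-dose, using HEK293-derived human D1 preparation. Duplicate single-point testing at 25 uM first, then concentration series for actives; DMSO served as baseline, loss-of-signal scored.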

[7] = molecular target: human Muscarinic, M4 Receptor, CHRM4 (gene 1132) (UniProt P08173); assay: NVS_GPCR_hM4: NovaScreen (NVS) G Protein-Coupled Receptor Assay for human Muscarinic, M4 Receptor (AID 2283274)
Summary of the method: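 Cell-free radioligand displacement using CHO-derived human M4 receptor protein, 1 h after dosing; bound radioactivity by filtration and scintillation counting. Primary screen single 25 uM duplicate, actives followed in concentration series.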

[8] = molecular target: Muscarinic acetylcholine receptor M5 (Homo sapiens) (UniProt P08912); assay: NVS_GPCR_hM5: NovaScreen (NVS) G Protein-Coupled Receptor Assay for human Muscarinic, M5 Receptor (AID 2283275)
Summary of the method: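 Radioligand displacement on CHO-derived membrane preparations, 1 h, filter-based scintillation counting. Single-concentration duplicate screen at 25 uM; hits (e.g. 30% inhibition) retested in singleton concentration-response up to 50 uM. Loss of binding fitted versus DMSO.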

[9] = molecular target: human Adrenergic, Alpha 2A Receptor (Adra2A), ADRA2A (gene 150) (UniProt P08913); assay: NVS_GPCR_hAdra2A: NovaScreen (NVS) G Protein-Coupled Receptor Assay for human Adrenergic, Alpha 2A Receptor (Adra2A) (AID 2283257)
Summary of the method: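 Radioligand filter-binding was run on HT29-derived membranes, cell-free, read by scintillation counting 1 h after dosing. Primary screening was in duplicate at 25 uM, with concentration series in follow-up. Loss of signal versus DMSO indicates displacement.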

[10] = molecular target: Muscarinic acetylcholine receptor M2 (Homo sapiens) (UniProt P08172); assay: NVS_GPCR_hM2: NovaScreen (NVS) G Protein-Coupled Receptor Assay for human Muscarinic, M2 Receptor (AID 2283273)
Summary of the method: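 CHO membrane prep, radioligand + test compound, 1 h; filtration, scintillation count. Screen 25 uM duplicate → conc. series for actives. Readout: decrease in binding vs DMSO control.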

[11] = molecular target: Neuropeptide Y receptor type 2 (Homo sapiens) (UniProt P49146); assay: NVS_GPCR_hNPY2: NovaScreen (NVS) G Protein-Coupled Receptor Assay for human Neuropeptide Receptor Y2 (NPY2) (AID 2283277)
Summary of the method: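 Radioligand binding on membranes extracted from SK-N-MC cells, cell-free, read 1 h after dosing by filter-based scintillation counting. Loss of signal vs DMSO. Primary screen in duplicate at 25 uM; actives followed up in concentration-response up to 50 uM.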

[12] = molecular target: human Histamine 1 Receptor (H1), HRH1 (gene 3269) (UniProt P35367); assay: NVS_GPCR_hH1: NovaScreen (NVS) G Protein-Coupled Receptor Assay for human Histamine 1 Receptor (H1) (AID 2283268)
Summary of the method: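 Cell-free radioligand displacement at human H1 receptor, 1 h, filter scintillation counting; primary screen 25 uM in duplicate, hits in concentration series; loss of binding fitted vs DMSO.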

[13] = molecular target: Beta-2 adrenergic receptor (Homo sapiens) (UniProt P07550); assay: NVS_GPCR_hAdrb2: NovaScreen (NVS) G Protein-Coupled Receptor Assay for human Adrenergic, Beta 2 Receptor (Adrb2) (AID 2283261)
Summary of the method: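 Filter-based radioligand binding using receptor prepared from CHO cells, 1 h incubation, scintillation counting. Primary screen in duplicate at 25 uM, actives retested in concentration series; loss of binding relative to DMSO.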

[14] = molecular target: Muscarinic acetylcholine receptor M1 (Homo sapiens) (UniProt P11229); assay: NVS_GPCR_hM1: NovaScreen (NVS) G Protein-Coupled Receptor Assay for human Muscarinic, M1 Receptor (AID 2283270)
Summary of the method: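 Cell-free radioligand displacement using membrane protein extracted from CHO cells, read by filter-based scintillation counting 1 h after dosing. Loss of bound signal fitted versus DMSO; primary screen single concentration 25 uM in duplicate, actives followed by concentration series.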

[15] = molecular target: Muscarinic acetylcholine receptor M3 (Homo sapiens) (UniProt P20309); assay: NVS_GPCR_hM3: NovaScreen (NVS) G Protein-Coupled Receptor Assay for human Muscarinic, M3 Receptor (AID 2283272)
Summary of the method: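 Radioligand displacement binding on human M3 receptor in CHO-derived membranes, 1 h incubation, filter-based scintillation counting. Primary screen in duplicate at 25 uM; actives followed up in concentration series; loss of signal versus DMSO.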

[16] = molecular target: human Neuropeptide Receptor Y1 (NPY1), NPY1R (gene 4886) (UniProt P25929); assay: NVS_GPCR_hNPY1: NovaScreen (NVS) G Protein-Coupled Receptor Assay for human Neuropeptide Receptor Y1 (NPY1) (AID 2283276)
Summary of the method: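 Cell-free radioligand binding using receptor extracted from SK-N-MC cells, 1 h incubation, filter-based scintillation counting. Primary screen single concentration 25 uM in duplicate; actives followed in concentration series. Loss of bound signal scored versus DMSO.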

human Adrenergic, Alpha 2A Receptor (Adra2A), ADRA2A (gene 150), sequence (P08913 whole entry, looked up): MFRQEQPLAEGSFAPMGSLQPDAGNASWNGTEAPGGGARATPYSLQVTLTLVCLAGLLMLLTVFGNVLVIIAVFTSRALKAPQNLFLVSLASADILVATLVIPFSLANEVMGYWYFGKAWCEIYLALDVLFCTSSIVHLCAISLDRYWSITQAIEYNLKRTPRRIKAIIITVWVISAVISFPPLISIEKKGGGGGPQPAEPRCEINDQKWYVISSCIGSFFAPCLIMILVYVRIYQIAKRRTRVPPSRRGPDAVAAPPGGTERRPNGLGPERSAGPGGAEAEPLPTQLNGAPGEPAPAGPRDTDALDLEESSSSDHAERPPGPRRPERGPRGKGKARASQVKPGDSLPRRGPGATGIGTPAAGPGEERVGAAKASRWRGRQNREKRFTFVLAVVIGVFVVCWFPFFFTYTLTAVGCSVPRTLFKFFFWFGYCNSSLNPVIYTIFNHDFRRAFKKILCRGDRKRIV
D(1A) dopamine receptor (Homo sapiens), sequence (P21728 whole entry, looked up): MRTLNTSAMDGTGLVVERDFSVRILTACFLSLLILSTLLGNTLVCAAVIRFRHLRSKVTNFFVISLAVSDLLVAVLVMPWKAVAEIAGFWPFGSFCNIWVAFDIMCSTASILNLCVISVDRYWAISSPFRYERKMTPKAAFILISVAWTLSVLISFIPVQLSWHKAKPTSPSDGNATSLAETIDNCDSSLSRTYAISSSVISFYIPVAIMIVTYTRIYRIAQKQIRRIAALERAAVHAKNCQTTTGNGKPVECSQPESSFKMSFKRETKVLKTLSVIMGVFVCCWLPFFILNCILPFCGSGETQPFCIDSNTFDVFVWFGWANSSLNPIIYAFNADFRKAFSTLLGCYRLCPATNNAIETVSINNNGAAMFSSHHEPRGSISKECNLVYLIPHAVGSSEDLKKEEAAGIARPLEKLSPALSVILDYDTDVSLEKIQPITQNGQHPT
human Dopamine Receptor D2 (DRD2), DRD2 (gene 1813), sequence (P14416 whole entry, looked up): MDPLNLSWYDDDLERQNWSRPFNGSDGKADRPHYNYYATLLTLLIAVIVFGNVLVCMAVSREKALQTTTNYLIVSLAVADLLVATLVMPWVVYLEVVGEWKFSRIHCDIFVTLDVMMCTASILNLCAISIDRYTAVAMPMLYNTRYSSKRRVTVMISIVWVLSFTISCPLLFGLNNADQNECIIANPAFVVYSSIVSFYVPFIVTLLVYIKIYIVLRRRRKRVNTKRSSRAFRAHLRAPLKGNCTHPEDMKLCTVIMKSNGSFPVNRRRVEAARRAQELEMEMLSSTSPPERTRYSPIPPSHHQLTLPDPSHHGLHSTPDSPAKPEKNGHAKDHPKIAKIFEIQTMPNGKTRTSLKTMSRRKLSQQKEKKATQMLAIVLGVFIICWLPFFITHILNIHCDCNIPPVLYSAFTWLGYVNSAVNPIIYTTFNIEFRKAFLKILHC
human Adrenergic, Beta 1 Receptor (Adrb1), ADRB1 (gene 153), sequence (P08588 whole entry, looked up): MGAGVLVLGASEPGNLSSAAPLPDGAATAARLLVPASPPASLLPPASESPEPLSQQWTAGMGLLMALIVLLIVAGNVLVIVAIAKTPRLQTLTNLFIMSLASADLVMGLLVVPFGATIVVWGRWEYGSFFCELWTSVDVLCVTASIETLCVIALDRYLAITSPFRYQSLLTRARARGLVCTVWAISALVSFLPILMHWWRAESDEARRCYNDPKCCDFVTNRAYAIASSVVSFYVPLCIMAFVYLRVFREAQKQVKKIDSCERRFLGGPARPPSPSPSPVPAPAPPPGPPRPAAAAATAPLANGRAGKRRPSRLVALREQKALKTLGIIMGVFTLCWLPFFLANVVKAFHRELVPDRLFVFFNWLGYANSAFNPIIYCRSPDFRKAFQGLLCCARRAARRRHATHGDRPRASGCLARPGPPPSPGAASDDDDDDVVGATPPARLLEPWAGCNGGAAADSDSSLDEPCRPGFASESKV
human Adrenergic, Alpha 2c Receptor (Adra2C), ADRA2C (gene 152), sequence (P18825 whole entry, looked up): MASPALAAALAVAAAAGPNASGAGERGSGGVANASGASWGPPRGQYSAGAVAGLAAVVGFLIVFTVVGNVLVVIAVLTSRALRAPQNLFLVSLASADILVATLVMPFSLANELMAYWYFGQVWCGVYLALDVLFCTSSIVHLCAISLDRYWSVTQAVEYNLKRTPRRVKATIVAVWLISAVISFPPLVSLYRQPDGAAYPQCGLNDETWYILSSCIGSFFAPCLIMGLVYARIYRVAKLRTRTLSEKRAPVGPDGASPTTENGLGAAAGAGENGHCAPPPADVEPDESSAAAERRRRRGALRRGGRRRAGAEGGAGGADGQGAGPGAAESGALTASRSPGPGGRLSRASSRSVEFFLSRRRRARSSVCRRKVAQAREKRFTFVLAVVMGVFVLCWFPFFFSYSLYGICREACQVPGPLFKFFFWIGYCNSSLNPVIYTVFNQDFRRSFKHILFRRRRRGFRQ
Muscarinic acetylcholine receptor M2 (Homo sapiens), sequence (P08172 whole entry, looked up): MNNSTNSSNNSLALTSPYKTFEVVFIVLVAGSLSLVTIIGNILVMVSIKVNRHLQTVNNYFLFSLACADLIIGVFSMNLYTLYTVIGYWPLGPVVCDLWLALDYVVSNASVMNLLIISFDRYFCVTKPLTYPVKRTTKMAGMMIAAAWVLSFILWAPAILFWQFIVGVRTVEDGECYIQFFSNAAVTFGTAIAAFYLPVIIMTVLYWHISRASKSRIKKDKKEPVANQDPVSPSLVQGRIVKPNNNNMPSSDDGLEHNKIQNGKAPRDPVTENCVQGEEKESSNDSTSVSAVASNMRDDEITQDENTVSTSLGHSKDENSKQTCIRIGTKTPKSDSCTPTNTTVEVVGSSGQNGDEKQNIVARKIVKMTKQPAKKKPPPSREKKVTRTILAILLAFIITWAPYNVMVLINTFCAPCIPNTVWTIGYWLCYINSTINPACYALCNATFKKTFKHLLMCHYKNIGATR
Neuropeptide Y receptor type 2 (Homo sapiens), sequence (P49146 whole entry, looked up): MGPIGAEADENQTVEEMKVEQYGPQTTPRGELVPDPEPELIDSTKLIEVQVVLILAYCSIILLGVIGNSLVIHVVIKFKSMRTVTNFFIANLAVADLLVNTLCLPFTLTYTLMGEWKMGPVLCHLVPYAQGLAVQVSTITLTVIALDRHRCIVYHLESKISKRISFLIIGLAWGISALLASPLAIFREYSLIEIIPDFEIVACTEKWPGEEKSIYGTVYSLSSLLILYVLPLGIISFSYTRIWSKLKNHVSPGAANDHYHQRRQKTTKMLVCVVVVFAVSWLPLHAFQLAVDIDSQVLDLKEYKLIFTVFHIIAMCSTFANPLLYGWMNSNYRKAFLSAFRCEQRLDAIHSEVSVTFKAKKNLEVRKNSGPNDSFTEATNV
Type-1 angiotensin II receptor (Homo sapiens), sequence (P30556 whole entry, looked up): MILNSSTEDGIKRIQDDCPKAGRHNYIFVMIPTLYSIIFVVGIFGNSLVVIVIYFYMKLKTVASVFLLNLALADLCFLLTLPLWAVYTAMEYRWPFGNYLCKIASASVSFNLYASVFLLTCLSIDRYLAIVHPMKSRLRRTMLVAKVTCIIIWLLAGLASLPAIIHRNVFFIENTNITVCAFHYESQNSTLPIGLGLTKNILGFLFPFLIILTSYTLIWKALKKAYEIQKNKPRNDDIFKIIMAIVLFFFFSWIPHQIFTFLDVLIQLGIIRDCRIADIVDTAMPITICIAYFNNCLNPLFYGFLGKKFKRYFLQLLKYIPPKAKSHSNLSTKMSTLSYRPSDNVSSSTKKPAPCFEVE
human Dopamine Receptor D4.4 (DRD4.4), DRD4 (gene 1815), sequence (P21917 whole entry, looked up): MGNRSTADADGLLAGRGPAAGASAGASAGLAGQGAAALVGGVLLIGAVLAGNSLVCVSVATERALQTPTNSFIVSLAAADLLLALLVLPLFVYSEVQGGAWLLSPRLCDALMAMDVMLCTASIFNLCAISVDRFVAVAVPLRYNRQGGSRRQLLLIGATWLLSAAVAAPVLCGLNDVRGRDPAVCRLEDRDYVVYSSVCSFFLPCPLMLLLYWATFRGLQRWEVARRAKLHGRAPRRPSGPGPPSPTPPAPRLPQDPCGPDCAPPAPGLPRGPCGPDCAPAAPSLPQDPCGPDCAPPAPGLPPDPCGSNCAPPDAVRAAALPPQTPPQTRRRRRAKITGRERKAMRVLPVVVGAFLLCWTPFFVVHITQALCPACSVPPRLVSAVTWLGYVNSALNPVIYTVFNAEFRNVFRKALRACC
Muscarinic acetylcholine receptor M5 (Homo sapiens), sequence (P08912 whole entry, looked up): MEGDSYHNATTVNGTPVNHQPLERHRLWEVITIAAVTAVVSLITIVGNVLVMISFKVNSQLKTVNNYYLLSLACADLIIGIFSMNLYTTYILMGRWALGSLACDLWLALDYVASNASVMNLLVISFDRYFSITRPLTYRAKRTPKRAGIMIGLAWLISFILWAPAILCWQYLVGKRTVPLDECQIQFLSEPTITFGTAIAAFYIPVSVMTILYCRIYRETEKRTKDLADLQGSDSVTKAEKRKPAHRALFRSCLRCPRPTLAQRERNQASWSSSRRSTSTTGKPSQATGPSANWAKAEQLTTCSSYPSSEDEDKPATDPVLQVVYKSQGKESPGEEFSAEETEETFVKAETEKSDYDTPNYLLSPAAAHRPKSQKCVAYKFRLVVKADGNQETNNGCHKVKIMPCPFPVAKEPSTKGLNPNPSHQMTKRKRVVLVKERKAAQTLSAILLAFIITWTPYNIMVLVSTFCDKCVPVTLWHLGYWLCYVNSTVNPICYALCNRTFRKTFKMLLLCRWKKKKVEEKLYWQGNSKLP
human Muscarinic, M4 Receptor, CHRM4 (gene 1132), sequence (P08173 whole entry, looked up): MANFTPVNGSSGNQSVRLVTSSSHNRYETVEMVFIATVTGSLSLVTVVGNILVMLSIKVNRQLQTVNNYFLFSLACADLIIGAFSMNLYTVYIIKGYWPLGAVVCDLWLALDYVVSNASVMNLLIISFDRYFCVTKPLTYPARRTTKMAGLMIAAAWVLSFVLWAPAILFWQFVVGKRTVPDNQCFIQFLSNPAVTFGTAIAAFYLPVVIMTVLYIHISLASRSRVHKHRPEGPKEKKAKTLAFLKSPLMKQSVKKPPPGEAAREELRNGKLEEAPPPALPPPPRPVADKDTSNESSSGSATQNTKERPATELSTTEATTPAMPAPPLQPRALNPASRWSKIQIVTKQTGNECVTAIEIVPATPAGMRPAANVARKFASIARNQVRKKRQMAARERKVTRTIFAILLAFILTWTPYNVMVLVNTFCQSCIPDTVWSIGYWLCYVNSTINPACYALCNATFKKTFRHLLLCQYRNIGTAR

CCc1ccc(O)c(C(C)(C)C)c1
outcome [1]: inactive

C=CCc1cc(S(=O)(=O)c2ccc(O)c(CC=C)c2)ccc1O
AC50 [2]: 20.1 µM (active) | AC50 [3]: 8.06 µM (active) | AC50 [4]: 17.1 µM (active) | AC50 [5]: 25 µM (active) | AC50 [1]: 33.1 µM (active) | AC50 [6]: 9.78 µM (active) | outcome [7]: inactive | AC50 [8]: 25 µM (active)

Cc1ncc([C@@H](CCCCCCc2ccc3c(n2)NCCC3)CC(=O)O)cn1
AC50 [9]: 13.7 µM (active) | AC50 [3]: 16.2 µM (active) | AC50 [10]: 19.2 µM (active)

CCCCCCCC/C=C\CCCCCCCC(=O)OC[C@@H](O)[C@H]1OC[C@H](O)[C@H]1O
AC50 [2]: 43.1 µM (active) | AC50 [6]: 34.5 µM (active) | outcome [11]: inactive

O=C(O)c1ccc2c(c1)nc(C(=O)NC1CCN(C3CC3)CC1)n2Cc1cc(-c2ccc(Cl)s2)on1
AC50 [9]: 0.308 µM (active) | outcome [3]: inactive

c1ccc2cc3ccccc3cc2c1
outcome [12]: inactive

O=c1[nH]cnc2c1ncn2[C@H]1CC[C@@H](CO)O1
outcome [5]: inactive | AC50 [1]: 32.7 µM (active) | outcome [6]: inactive

CC(C)CCCCCCOC(=O)C1CCCCC1C(=O)OCCCCCCC(C)C (stereo not given)
outcome [13]: inactive

COc1cc(C(C)C)c2c(c1)S(=O)(=O)N(COc1cc(=O)n3cccc(OCCN4CCCCC4)c3n1)C2=O
AC50 [9]: 2.83 µM (active) | AC50 [3]: 0.424 µM (active) | AC50 [1]: 1.6 µM (active) | AC50 [6]: 6.25 µM (active) | AC50 [14]: 2 µM (active) | AC50 [15]: 8.91 µM (active) | AC50 [10]: 0.681 µM (active) | AC50 [7]: 3.98 µM (active) | AC50 [8]: 3.71 µM (active) | AC50 [11]: 0.84 µM (active)

CCN(CC)C(=S)SSC(=S)N(CC)CC
AC50 [2]: 2.55 µM (active) | outcome [4]: inactive | AC50 [16]: 17.5 µM (active)
